This note sets out measurements from PubChem BioAssay AID686970 (National Center for Advancing Translational Sciences (NCATS), 2013).

Out of some 360,000 compounds screened, about 6,000 (1.7%) were called active. About 8% were inconclusive and are not listed. The call rests on the fitted dose curve; in most records, active means well fitted cell-killing curve with a large enough effect; inconclusive means small, poorly fitted or top-dose-only effect, or effect the other way; inactive means flat fitted curve, though single readings scatter. Many of the other results were omitted from the sample, so actives are more common in it than they were.
Potency means the concentration at half of the fitted maximal effect.

The nature of this test: qHTS for induction of synthetic lethality in tumor cells producing 2HG: qHTS for the HT-1080-NT fibrosarcoma cell line. Further: nearly all actives have a fitted effect of over 55% in size. Conditions: HT-1080-NT fibrosarcoma viability, CellTiter-Glo ATP luminescence, 48 h; series mostly up to 46.1 µM; activity, negative = less viability: at the top concentration. An excerpt: Unbiased genomic sequencing for 22 glioma genomes found recurrent mutation of IDH1 on chromosome 2q33, a gene encoding the cytosolic isoform of IDH1 associated with the tricarboxylic acid cycle (TCA) that catalyzes the oxidative decarboxylation of isocitrate, yielding alpha-ketoglutarate and CO2 via NADP+ to NADPH conversion. Subsequent studies confirmed the recurrent IDH mutations in up to 70% of secondary gliomas and in 10% of AML cases. In addition, the somatic mutation of cancer-associated IDH1 is a point mutation resulting in various amino-acid substituents at Arginine132 (IDH1 R132), a key residue found in the enzyme's active site that when mutated, results in the loss-of-function in metabolizing isocitrate but confers a gain-of-function to produce the oncometabolite 2-hydroxyglutarate (2HG). This in effect defines IDH1 as an oncogene and provides an extraordinary opportunity to discover chemical probes against mutant IDH1 that may translate into much needed new therapies for glioma and AML patients.
This assay aims to perform a synthetic lethal screen for chemical probes specific for 2HG-producing tumor cells using matched paired cell lines (1) HT-1080-NT fibrosarcoma cell line that overproduces 2HG and (2) HT-1080-IDH1KD cell line which has IDH1 expression knocked-down. Desirable compounds are toxic to the NT fibrosarcoma cells but not to the IDH1KD cell line. The data in this AID corresponds to the results of the qHTS against the HT-1080-NT fibrosarcoma cell line.
[1] Dang L, Jin S, Su SM. IDH mutations in glioma and acute myeloid leukemia. Trends of Mol Med. 2010; 16(9): 387-97.
[2] Dang L et al. Cancer-associated IDH1 mutations produce 2-hydroxyglutarate. Nature. 2010; 465(7300):966.
NIH Molecular Libraries Probe Production Centers Network [MLPCN]
NIH Chemical Genomics Center [NCGC]
Assay Submitter (PI): Lenny Dang Ph.D., Agios Pharmaceuticals
Suspensions of trypsinized HT-1080-NT cells were dispensed into white, tissue culture-treated, solid 1536-well plates at 5uL/well (750 cells/well final concentration) in RPMI medium supplemented with 5% FBS. Plates were incubated at 37 degrees C for 2 hours, after which 23 nL of compounds or DMSO were delivered to each well using a pin tool. Plates were then incubated at 37 degrees C for an additional 48 hours. CellTiter-Glo viability reagent (Promega) was dispensed into wells (2.5uL/well) and incubated at room temperature for 10 minutes. The plates were measured on a PerkinElmer ViewLux plate reader for luminescent signal (clear filter, 1 sec exp). DMSO-treated control wells and media-only (no cells) control wells were used to normalize %Activity of identified toxic compounds; DMSO-treated wells corresponded to 0%Activity (100% viability), while media-only controls were used to normalize 100%Activity (0% viability).
Concentration-response curves were fitted to the signals arising from the resulting luminescence. The concentration-effect curves were then classified based on curve quality (r2), response magnitude and degree of measured activity, and compounds were subsequently categorized based on their curve class.
In general terms: Quantitative high-throughput screening tests each substance at several concentrations.
`COc1ccc(S(=O)(=O)NC(=O)C2(C)CCN2C(=O)COc2ccc(Cl)cc2)cc1` (stereo unspecified): the “activity, negative = less viability” value is 15.6% (inactive).

As to `OC[C@@H]1CN(Cc2ccc(-c3ccccc3)cc2)C[C@H](n2cnc3c(NC4CCCC4)ncnc32)O1`, the Potency was 9.2 µM (active). On to `O=C1/C(=C\c2cccnc2)CN(Cc2ccccc2)C/C1=C\c1cccnc1`, for which the Potency was 1.3 µM (active).

Regarding `CC(C)(C)Cc1c(C2CCCCC2)nc2ccc(Br)cn12`, the “activity, negative = less viability” value is -24.8% (inactive).

Regarding `CCCNC(=O)C1(C)CCN(Cc2csc(-c3ccc(Cl)cc3)n2)C1` (stereo unspecified), the “activity, negative = less viability” value was -20.6% (inactive). As for `Cc1ccc(-c2ccc(CN3C(C(C)C)C(=O)N(Cc4cn(CCC5OCCCO5)nn4)CCS3(=O)=O)cc2)cc1` (stereo unspecified), the “activity, negative = less viability” value is -0.2% (inactive). Still for that read-out and setting: under `CC(C)C1CC2=C(C(=O)OC(C)(C)O2)C(c2ccc(F)cc2)O1` (stereo unspecified) stands 0.447% (inactive). `COc1ccccc1NC1=NC(c2ccc(Cl)cc2)N=C(N)N1` (stereo unspecified): the Potency is 10 µM (active).

In the case of `Cc1cccc(CN2CCN(C3CN(Cc4cn(Cc5cc(C)cc(C)c5)nn4)S(=O)(=O)C3)CC2)c1` (stereo unspecified), the “activity, negative = less viability” value is -14% (inactive).

For the compound `COC(=O)C[C@@H]1C=C[C@@H](NC(=O)c2ccc3c(c2)OCO3)[C@@H](CO)O1`, the “activity, negative = less viability” value is 12.5% (inactive). Still for that read-out and setting: under `COc1ccc(C2CC(c3ccc([N+](=O)[O-])cc3)=NN2C(C)=O)cc1` (stereo unspecified) stands -0.435% (inactive); under `COC(=O)COc1cccc2c(=O)n(CC(=O)NCCc3ccc(OC)c(OC)c3)ccc12`, 21.4% (inactive). `COc1ccc(C(=O)N2CCCCC2c2cc(C(=O)Nc3ccc(F)c(Cl)c3)no2)cc1` (stereo unspecified): the “activity, negative = less viability” value was -21.2% (inactive). Regarding `OC[C@@H]1CN(Cc2ccc3c(c2)OCO3)C[C@H](n2cnc3c(NCc4ccco4)ncnc32)O1`, the “activity, negative = less viability” value was 8.23% (inactive). Take `CCc1nc2c(OCCOc3ccccc3)cccn2c1N(C)C(=O)c1cccs1`: the “activity, negative = less viability” value was 12.8% (inactive).

For `Cc1cccc(C)c1NC(=O)N1CC(C)OC(C)C1` (stereo unspecified), the “activity, negative = less viability” value was 2.26% (inactive).

For `Nc1c(C(=O)NCc2ccccc2)nnn1Cc1cccc(Cl)c1`, the Potency was 13 µM (active). For `COc1ccc(C2CC(c3cccc(OC)c3)=NN2c2ccc(S(N)(=O)=O)cc2)cc1` (stereo unspecified), the Potency was 18.4 µM (active). As for `CCCCCNC(=O)C(c1ccc(OC)cc1)n1c(=O)c(-c2ccccc2)nc2ccccc21` (stereo unspecified), the “activity, negative = less viability” value was -20.5% (inactive). Same read-out and setting: next, `CSc1ncnc2c1ncn2CCCNCC(C)c1ccccc1` (stereo unspecified): -0.244% (inactive).

As for `COC(=O)CSC1=C(C#N)C(c2ccccc2OC)C(C(=O)OC)C(=O)N1` (stereo unspecified), the “activity, negative = less viability” value was 10.5% (inactive). For the compound `CC[C@]1(O)C[C@@H]2CN(CCc3c([nH]c4ccccc34)[C@@](C(=O)OC)(c3cc4c(cc3OC)N(C)[C@H]3[C@@](O)(C(=O)OC)[C@H](OC(C)=O)[C@]5(CC)C=CCN6CC[C@]43[C@@H]65)C2)C1`, the Potency was 0.082 µM (active). Consider `COc1ccc(OC)c(C(O)c2ncc(-c3cccc(C(F)(F)F)c3)[nH]2)c1` (stereo unspecified), for which the “activity, negative = less viability” value is -8.49% (inactive). The same measure, in the same setting: next, `CCc1oc(-c2ccc(OC)cc2)c(C(=O)OCCCCCO)c1C(C)OCCO` (stereo unspecified): -8.86% (inactive). Take `COc1ccc(CNC(=O)c2ccc(-c3cccnc3)c3ccoc23)cc1OC`: the “activity, negative = less viability” value is -8.56% (inactive). As to `CSc1nc(N(C)NC(=O)c2cccc(C)c2)c2ccccc2n1`, the Potency is 0.13 µM (active). Take `O=Cc1cn(CCOc2ccc(F)cc2)c2ccccc12`: the “activity, negative = less viability” value was 5.53% (inactive). In the case of `CC(C)Nc1ncnc2c1ncn2[C@H]1CN(Cc2ccncc2)C[C@@H](CO)O1`, the “activity, negative = less viability” value was 13.7% (inactive). Still for that read-out and setting: under `O=C(Nc1ccc(C(=O)N2CCOCC2)cc1)Nc1cccc(C(F)(F)F)c1` stands 3.58% (inactive).

Consider `Nc1nc(Nc2ccccc2F)nc(NC2CCCCC2)c1[N+](=O)[O-]`, for which the Potency is 16.4 µM (active). As to `COC(=O)c1ccc2nc(C3CCCCC3)c(Cc3cccc(F)c3)n2c1`, the “activity, negative = less viability” value is -0.226% (inactive). As for `O=c1c2c3c(sc2n(CCN2CCCC2)c(=O)n1Cc1ccccc1)CCCCC3`, the “activity, negative = less viability” value is -1.98% (inactive). Take `C=CCOc1cccc(C2C(C(=O)c3ccc(C)o3)=C(O)C(=O)N2CCN2CCOCC2)c1` (stereo unspecified): the “activity, negative = less viability” value is -5.15% (inactive). Take `COc1ccc(CS(=O)/C(Cl)=C(/Cl)C(=O)Nc2ccc(OC)nc2)cc1` (stereo unspecified): the Potency is 1.3 µM (active). In the case of `Cc1cc(Cl)ccc1-c1nc(NCCN(C)C)nc2ccsc12`, the Potency is 20.6 µM (active). As for `CCCCCc1c(C)nc(N2CCN(Cc3ccc4c(c3)OCO4)CC2)[nH]c1=O`, the “activity, negative = less viability” value was 2.77% (inactive).

For the compound `CC1(C(=O)NCc2ccccc2)CSCC(=O)N1CCCn1ccnc1` (stereo unspecified), the “activity, negative = less viability” value is 13.7% (inactive). Same read-out and setting: next, `COC(=O)C[C@H]1C=C[C@@H](NS(=O)(=O)c2ccc(C)cc2)[C@@H](CO)O1`: 22.6% (inactive). In the case of `CCCC(=O)N1CCC1(C)C(=O)NCc1ccc(C(C)C)cc1` (stereo unspecified), the “activity, negative = less viability” value was 3.57% (inactive). On the same count and under the same terms, under `CCCS(=O)(=O)NC(=O)C1(C)CCCN(C(=O)c2ccnc(Cl)c2)C1` (stereo unspecified) stands 22.2% (inactive). As for `COc1ccc(C2CC(c3ccccc3)=NN2C(=O)COC(=O)COc2ccccc2)cc1` (stereo unspecified), the “activity, negative = less viability” value is 5.99% (inactive).

For the compound `Cc1ccc(C(=O)Nc2nc3ccc(Cl)cc3s2)o1`, the “activity, negative = less viability” value was -1.78% (inactive). In the case of `O=[N+]([O-])c1ccc(Oc2ccc(F)cc2Br)c2ccncc12`, the Potency was 16.4 µM (active).

`O=C1/C(=C/c2cccs2)CCc2ccccc21`: the “activity, negative = less viability” value was 2.39% (inactive). On the same count and under the same terms, under `N#Cc1c(-c2cccs2)nc(SCC(=O)c2ccc(Br)cc2)[nH]c1=O` stands -17.9% (inactive); under `COCC(C)NC(=O)COc1nncc2ccccc12` (stereo unspecified), -1.79% (inactive); under `COc1cc(CCN=Cc2ccccc2O)c([N+](=O)[O-])cc1OC`, 20.1% (inactive). Regarding `COc1ccc(NC(=O)COC(=O)C2COc3ccccc3O2)cc1` (stereo unspecified), the “activity, negative = less viability” value was 6.35% (inactive). On the same count and under the same terms, under `COc1cccc(-n2c(SCC(=O)NC3CCS(=O)(=O)C3)nc3ccccc3c2=O)c1` (stereo unspecified) stands 3.51% (inactive); under `CC1CCC2(CC1)NC(=O)N(CC(=O)NCc1ccco1)C2=O` (stereo unspecified), -3.13% (inactive); under `COc1cccc(C(O)c2ncc(-c3ccc4ccccc4c3)[nH]2)c1` (stereo unspecified), -8.84% (inactive).
